Bioassay records from PubChem BioAssay.
IMPase cell inh = IMPase inhibition in cells | P97697 | CHO-M1 cells, IP1 accumulation, HTRF TR-FRET ratio | inhibition (IP1 accumulation), % at 46.1 µM | 120,000 tested, under 10 active; active = well fitted curve in the direction sought with a large enough effect in the signal ratio, not every such curve was filed as active; inconclusive = small, poorly fitted or top-dose-only effect, or a change in a side signal; inactive = no such curve, though single readings can be large or run the other way; the % refers to the signal ratio;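 note: cells stimulated with carbachol in lithium chloride buffer; plate controls were DMSO basal wells for no effect and reference inhibitor wells for full effect; higher means more IMPase inhibition seen as more IP1 and lower FRET ratio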
Target sequence (P97697 whole entry, looked up): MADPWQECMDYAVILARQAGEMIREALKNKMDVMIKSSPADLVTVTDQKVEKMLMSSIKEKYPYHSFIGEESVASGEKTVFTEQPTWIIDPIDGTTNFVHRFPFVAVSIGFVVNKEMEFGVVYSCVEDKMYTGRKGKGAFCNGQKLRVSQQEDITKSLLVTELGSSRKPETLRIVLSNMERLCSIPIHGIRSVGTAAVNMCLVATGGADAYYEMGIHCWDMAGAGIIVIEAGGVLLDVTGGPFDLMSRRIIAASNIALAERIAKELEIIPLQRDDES
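CHO-M1, 2000 cells/well, cultured 16–30 h; cpd up to 46 uM; carbachol (50 uM solution, stimulation buffer w/ 50 mM LiCl, pH 7.4), 30 min 37C; IP-One TR-FRET, 10 min RT; Ex 320/Em 665, 620; Hill-fit AC50.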
ALDH1A1 block = blocks purified human ALDH1A1 activity; P00352; Potency, µM (top dose mostly 75.3 µM), without a hit: top-dose activity, negative = inhibition, hits mostly inhibitors; Purified ALDH1A1, NADH fluorescence, propionaldehyde substrate; AID 1030; 220,000 compounds, 7.3% hits; active = well fitted inhibition curve with a large enough effect, not every such curve was filed as active; inconclusive = small, poorly fitted or top-dose-only effect, or another doubt; inactive = no such curve, though single readings can be large or run the other way;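 note: potency is the fitted concentration of half-maximal effect; plate controls were no enzyme wells and a reference inhibitor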
NPSR antagonist = antagonists of human neuropeptide S receptor cAMP signaling | Q6W5P4 | CHO-NPSR cells, cAMP TR-FRET, antagonist mode | Potency, µM (series often up to 38.3 µM), without a hit: at the highest dose activity change, negative = inhibition, usual class: inhibitors | 220,000 compounds, 1% hits | AID 1461; note: potency is the fitted concentration of half-maximal effect; nearly all actives have a fitted effect of over 50% in size
12-hLO inh = 12-hLO (ALOX12) enzyme inhibition; P18054; purified 12-hLO, xylenol orange hydroperoxide absorbance; Potency, µM (titrated, usually from 57.1 µM), inactives show top-dose activity change, negative = inhibition, actives largely listed as inhibitors; 150,000 compounds, 0.12% hits; note: potency is the fitted concentration of half-maximal effect; nearly all actives have a fitted effect of over 55% in size
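150 nM 12hLO, 25 mM Hepes pH 7.0 + 0.01% Triton X-100; cpd preinc 15 min RT; 40 uM arachidonic acid, 30 min RT; Fe-XO 30 min; A573/A405 ratio as read-out.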
IMPase Li inh = membrane-permeable IMPase blocker, potentiated with lithium; Potency, µM (highest dose often 59.4 µM), without a hit: at the top dose activity, negative = IMPase inhibition, hits mostly inhibitors; AID 1457; CHO-M1 cells, IP1 TR-FRET (IP-One), carbachol + lithium; 210,000 compounds, 0.35% hits;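 note: IP1 builds up when IMPase is blocked and the TR-FRET signal falls; potency is the fitted concentration of half-maximal effect; plate controls were basal vehicle for no effect and high inhibitor control for full effect; nearly all actives have a fitted effect of over 50% in size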
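Concentration–response in CHO-M1 cells, lithium-potentiated; 30 min at 37C. IP1 detected by competitive TR-FRET after 10 min lysis at RT. Hill-fitted AC50.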
HPGD block = inhibitors of human 15-hydroxyprostaglandin dehydrogenase (HPGD); Potency, µM, without a hit: at the highest dose activity change, negative = inhibition, actives largely listed as inhibitors; 150,000 compounds, 4.3% hits; purified HPGD, NADH fluorescence kinetic, PGE2 substrate; AID 894; active = well fitted inhibition curve with a large enough effect, not every such curve was filed as active; inconclusive = small, poorly fitted or top-dose-only effect, or another doubt; inactive = no such curve, though single readings can be large or run the other way; note: potency is the fitted concentration of half-maximal effect
Target sequence (P15428 whole entry, looked up): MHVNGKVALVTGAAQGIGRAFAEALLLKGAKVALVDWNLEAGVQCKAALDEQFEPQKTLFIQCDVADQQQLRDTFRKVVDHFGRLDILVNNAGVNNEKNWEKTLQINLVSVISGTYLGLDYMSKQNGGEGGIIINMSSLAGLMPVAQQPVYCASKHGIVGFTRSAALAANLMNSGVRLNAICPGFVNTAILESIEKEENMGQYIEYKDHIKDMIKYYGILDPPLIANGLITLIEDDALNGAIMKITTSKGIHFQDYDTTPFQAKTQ
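NADH formation kinetics: reaction with 30 uM PGE2 and 1 mM NAD+ (final), 20 nM enzyme, Tris-HCl pH 8 with Tween 20, after 15 min compound preincubation at room temperature. Fluorescence change, last versus first of five reads.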
Numbers without * were called inactive; ? = inconclusive; · = no result given; [ ] = remark or other dose. This is a sample that favours compounds with a hit; in the whole collection about 8.9% have one here. Unless noted, calls come from the whole dose curve; as a rule, active = well fitted curve in the direction sought with a large enough effect; inconclusive = small, poorly fitted or top-dose-only effect, or another doubt; inactive = no such curve, though single readings can be large; an effect the other way counts as inactive or inconclusive. Unless noted, % is set by controls: 0 for no effect and ±100 for the full control effect.

SMILES	IMPase cell inh	ALDH1A1 block	NPSR antagonist	12-hLO inh	IMPase Li inh	HPGD block
COC(=O)c1cc(Cl)c(NC(=O)/C=C/c2ccc(OC)c(OC)c2)cc1OC	-7.8	?	?	1.2%	10µM*	?
COc1cccc(-n2nnnc2SCC(=O)Nc2ccc(C(C)=O)cc2)c1	?	-11.4%	-5.0%	4.0%	-23.2%	-12.4%
COCc1ccc(O)c2ncccc12	-3.4	3.0%	3.98µM*	?	23.2%[38.3 µM]	-11.9%
Cc1ccc(CNC(=O)c2sccc2-n2cccc2)cc1	0.6	?	-14.1%[46.1 µM]	-3.9%	22.0%[38.3 µM]	12.6µM*
CC1=C(n2nnc([N+](=O)[O-])n2)C(c2cccnc2)C(C#N)=C(N)O1 (centres undefined)	·	1.12µM*	16.3%	2.8%	-3.7%	-7.9%
O=C(N/N=C/c1ccncc1)C1CC1C(=O)N/N=C/c1ccncc1 (centres undefined)	·	-3.1%	17.3%	3.1%	-8.8%	-15.3%
Oc1ccc(CNc2ccc(F)cc2)c2cccnc12	-6.8	8.91µM*	-10.0%[46.1 µM]	?	-13.9%[38.3 µM]	-18.2%
O=C(Nc1cccc(S(=O)(=O)Nc2ccccc2Cl)c1)c1ccc(N2CCCC2)c([N+](=O)[O-])c1	-4.2	?	-17.7%	-1.1%	-8.7%	-18.4%
CCCCCOc1ccc(NC(=O)C(=O)NCC2CCCN2CC)cc1 (centres undefined)	·	-4.5%	6.1%	·	21.7%	·
Clc1ccc(CCNC(c2ccc(Cl)cc2)c2nnc(-c3ccccc3)o2)cc1 (centres undefined)	6.3	·	·	·	·	·
COCCn1c(=NC(=O)c2cc(-c3cccs3)nc3ccccc23)sc2cc(S(N)(=O)=O)ccc21	·	?	-35.9%	-5.5%	-8.0%	?
Cc1ccc(-c2nc(N3CCOCC3)sc2C(=O)N2CCOCC2)cc1	·	20µM*	4.9%	3.0%	10.0%	-7.1%
O=C(NCCN1CCCCCC1)C1CCC(CNS(=O)(=O)c2cccc3cccnc23)CC1 (centres undefined)	8.2	12.6µM*	-24.1%[46.1 µM]	7.2%	12.0%[38.3 µM]	-14.8%
CO/N=C/CC(=O)c1cnc(-c2ccc(Cl)cc2)s1	·	3.16µM*	-5.7%	·	-7.1%	·
COC(=O)CC1Oc2cc3oc4c(c3cc2O1)C(=O)CC(C)(C)C4 (centres undefined)	·	10µM*	·	-0.7%	-1.8%	25.1µM*
CC(=O)c1ccc(NC(=O)COC(=O)CCC(=O)c2cccs2)cc1	-5.2	12.5%	1.3%	-2.4%	-4.3%	?
CCC(c1nnnn1Cc1ccco1)N1CCN(C(=O)c2ccco2)CC1 (centres undefined)	2.7	?	0.0%[46.1 µM]	2.3%	-12.6%[38.3 µM]	-0.3%
CCOC(=O)c1sc2ncn(/N=C/c3ccc(O)cc3)c(=O)c2c1C	·	20µM*	-28.9%	·	12.6%	·
COc1ccc(CNC(=O)Cn2cc3c(n2)CCCCC3)cc1	7.6	1.12µM*	-22.8%[46.1 µM]	1.4%	35.4%[38.3 µM]	0.6%
COCCn1c(SCC(N)=O)nnc1-c1c[nH]c2ccccc12	0.3	-8.9%	4.3%[46.1 µM]	4.9%	4.3%[38.3 µM]	-1.5%
CC(=O)c1c(N2CCN(c3ccc(F)cc3)CC2)nc(=S)n(Cc2ccccc2)c1C	·	-11.9%	-31.3%	-3.9%	2.6%	-12.5%
O=C(CCCCCn1c(=O)[nH]c2ccsc2c1=O)N1CCCCC1	-10.7[1.84 µM]	-1.4%	1.4%[46.1 µM]	2.0%	-5.3%	14.1µM*
Cc1cc([N+](=O)[O-])nn1CCCC(=O)Nc1sc2c(c1C(N)=O)CCCC2	-3.5	6.6%	4.5%	0.8%	-4.1%	4.47µM*
Oc1c(N=NC(=S)Nc2ccccc2F)c2ccccc2n1Cc1ccccc1Cl	·	?	2.9%	·	-4.4%	·
CCOC(=O)c1c(NC(=O)Cn2nnc(-c3ccc(Cl)cc3)n2)sc(C)c1C	-11.1	1.0%	2.7%[46.1 µM]	-1.4%	0.0%[38.3 µM]	-3.1%
COc1cc2c(Cc3c4c5c(cc(OC)c(OC)c5c5c(OC)c(OC)ccc35)CCN4C)c3c4c(cc(OC)c(OC)c4c2cc1OC)CCN3C	-2.3	?	·	-0.1%	-2.2%	?
